Assay outcomes: PubChem, National Center for Advancing Translational Sciences (NCATS)
LASV entry inh: Lassa virus entry inhibition; Potency, µM (top dose mostly 49.2 µM), for inactives: at the top dose activity change, negative = inhibition, most hits filed as inhibitors; 18,000 tested, 4.1% active; Lassa virus pseudotyped entry inhibition, cell-based qHTS
MARV entry inh: inhibitors of Marburg virus binding or entry into cells | Potency, µM (doses to about 49.2 µM), for the others: at the highest dose activity change, negative = inhibition, actives largely listed as inhibitors | 18,000 tested, 6.5% active | Marburg virus pseudotype entry/binding inhibition, cell-based
Starred values were filed as active, the others as inactive; ? = inconclusive; nt = no result shown; ! = not confirmed by another sample; [ ] = remark or other dose. Hits are enriched below; roughly 8.6% of the tested compounds scored in any of these assays. Calls come from the whole dose curve; tested in HEK293 cells. % is set by controls: 0 for no effect and ±100 for the full control effect; potency is the fitted concentration of half-maximal effect.

SMILES | LASV entry inh | MARV entry inh
CCN(CCO)CCCC(C)Nc1ccnc2cc(Cl)ccc12 (centres undefined) | -17% | 1.3µM*
O=C(NCC1Cc2cccc(-c3ncccn3)c2O1)c1cccc(-c2ccccc2F)c1 (centres undefined) | -14% | -1%
O=C(NC1CCN(Cc2ccccc2)CC1)c1ccc(I)cc1 | -4% | 5%
COc1cccc([C@@H]2Oc3ccc(Br)cc3C(=O)[C@@H]2OC(=O)Nc2ccc(OC(F)F)cc2)c1 | 110%[8.59 µM] | 39%[8.59 µM]
CCN(CC)CC1CCN(c2ncc3ncnc(Nc4ccc(F)c(Cl)c4)c3n2)CC1 | ? | 3.5µM*
OCCCNCc1cc2ccc(F)cc2nc1N1CCN(c2cccc(Cl)c2)CC1 | ? | 10µM*
CNc1ccc2oc(C[C@H]3O[C@]4(CC[C@H]3C)O[C@H]([C@H](C)C(=O)c3ccc[nH]3)[C@H](C)C[C@H]4C)nc2c1C(=O)O | 3.5µM* | 4.5µM*
C[C@H](Cc1ccccc1)Nc1ncnc2c1ncn2[C@@H]1O[C@H](CO)[C@@H](O)[C@H]1O | 13% | 35%
CCC[C@H]1CN(c2ccc(OC)cc2)C(=O)[C@H]1CC(=O)NC | -14% | ?
CC(C(O)c1ccc(O)cc1)N1CCC(Cc2ccccc2)CC1 (centres undefined) | -19% | 10µM*
COc1ccc(C[C@@H]2NC[C@H](O)[C@@H]2OC(C)=O)cc1 | 0.011µM* | ?
CCCCC(=O)O[C@H]1CC[C@H]2[C@@H]3CCc4cc(O)ccc4[C@H]3CC[C@]12C | ? | -15%
COc1c(O)c2c(=O)cc(OC)c3c4c(OC)cc(=O)c5c(O)c(OC)c(C[C@@H](C)OC(=O)c6ccccc6)c(c(c1C[C@@H](C)OC(=O)Oc1ccc(O)cc1)c23)c54 | 32µM* | ?
COC(=O)N[C@H](CC(C)=O)c1ccc2c(c1)OCO2 | -15%[8.59 µM] | -17%[8.59 µM]
C#CCN1C(=O)CC[C@@]23C1=NC(C(=O)OC)=C(C(=O)OC)[C@@H]2N(CC=C(C)C)c1ccccc13 | nt | 15%[8.59 µM]
CCOc1cc(N)c(Cl)cc1C(=O)NCC1CN(Cc2ccc(F)cc2)CCO1 (centres undefined) | -1% | 11%
COc1cc(/C=C/C(=O)CC(=O)/C=C/c2ccc(O)c(OC)c2)ccc1O | 32µM*! | ?
COc1cc(/C=C/C(=O)O)ccc1O | -12% | 8%
Cc1ccc(S(=O)(=O)/C=C/C#N)cc1 | 7.1µM* | 2.8µM*
COc1ccccc1C=CC1=CC2(C)CC1(C)C(c1ccccc1OC)CC2=O (centres undefined) | 6%[8.59 µM] | -29%[8.59 µM]
CC(=O)OC[C@H]1O[C@H](C#Cc2ccc(C)cc2C)C=C[C@H]1OC(C)=O | ? | -2%[8.59 µM]
CCOC(=O)[C@H](CS)NCCN[C@@H](CS)C(=O)OCC | ? | -18%
CCCCOC(=O)c1ccc(N)cc1 | ? | 5%
COCC(=O)Nc1cc(C(=O)N2CCN(C)C(c3ccccc3)C2)c2c(c1)nc(-c1ccncc1)n2C (centres undefined) | -4% | 16%
COC(=O)N[C@@H](C=Cc1ccccc1)C[N+](=O)[O-] | -19%[8.59 µM] | 7%[8.59 µM]
SMILES | LASV entry inh | MARV entry inh
COCCOC(=O)C1=C(C)NC(C)=C(C(=O)OC/C=C/c2ccccc2)C1c1cccc([N+](=O)[O-])c1 (centres undefined) | 13µM* | 6.3µM*
Cc1cc(I)ccc1Nc1c(C(=O)NOCC2CC2)cc(F)c(F)c1F | ? | 11µM*
CC(=O)OC[C@H]1O[C@@H](ON=C2C[C@@H](O)[C@@H](O)[C@@H]3[C@H]4C(=O)N(C5CCCCC5)C(=O)[C@@H]4CC[C@@H]23)[C@H](OC(C)=O)[C@@H](OC(C)=O)[C@H]1OC(C)=O | -1%[8.59 µM] | -25%[8.59 µM]
Cc1ccccc1-c1nc(NCCN2CCOCC2)c2ccccc2n1 | -3% | -16%
COc1cc(O)cc(/C=C/c2ccccc2)c1 | -29% | -12%
CCOC(=O)N1CCN(Cc2ccc3c(c2)CN(C(=O)c2cc(-c4ccccc4)on2)CCO3)CC1 | ? | -28%
CCc1cc2c(nc1CC)CCN(CCC(C)=NOC[C@@H](O)[C@H]1O[C@@H]3OC(C)(C)O[C@H]3[C@@H]1O)C2 | 6%[8.59 µM] | -6%[8.59 µM]
CCOC(=O)C1=C(C)NC(C)=C(C(=O)OC)C1c1cccc(Cl)c1Cl (centres undefined) | -6% | -3%
CCC(Oc1ccc(Cl)cc1)C(=O)OC1CC2CCC(C1)N2C (centres undefined) | ? | 6.3µM*
O=C(NC(NC(=S)Nc1ccc(F)c([N+](=O)[O-])c1)C(Cl)(Cl)Cl)C(c1ccccc1)c1ccccc1 (centres undefined) | 11µM* | 11µM*
CNCC[C@H](Oc1cccc2ccccc12)c1cccs1 | 22µM* | 7.9µM*
COc1ccc(CN2CCCC(c3nc(C)ncc3-c3ccc(F)cc3)C2)c(OC)c1OC (centres undefined) | -9% | -15%
C[C@]12C[C@@](C)(C=C1C=Cc1ccc(C(F)(F)F)cc1)C(=O)C[C@H]2c1ccc(C(F)(F)F)cc1 | 13%[8.59 µM] | 48%[8.59 µM]
C[C@@H]1C=CCCO[C@]12C(=O)Nc1ccc(O)cc12 | -19%[8.59 µM] | 10%[8.59 µM]
CC(C)[C@@H](OCc1ccccc1)[C@H](C)C=NO[C@H](C)c1cn([C@@H]2COC[C@@H]2O)nn1 | 7%[8.59 µM] | -6%[8.59 µM]
